From ChEMBL document CHEMBL1157539, “Thousands of chemical starting points for antimalarial lead identification” (Nature, 2010) come the findings set out here.

Common to all, as to type: functional
The subject of experiment [1] is Plasmodium falciparum. Nature of the experiment: GSK_TCMDC: Inhibition of Plasmodium falciparum 3D7 in whole red blood cells, using parasite LDH activity as an index of growth. Test compounds present at 2uM.
The test system of experiment [2] is Plasmodium falciparum. Briefly: GSK_TCMDC: Inhibition of Plasmodium falciparum Dd2 in whole red blood cells, using parasite LDH activity as an index of growth. Test compounds present at 2uM.
The subject of another experiment is HepG2. Nature of the experiment: GSK_TCMDC: Percent inhibition of human HepG2 cell line. Test compounds present at 10uM.

As to `CC1CN(c2cnn(Cc3ccc(NC(=O)Nc4cccc(C(F)(F)F)c4)cc3)c(=O)c2Cl)CC(C)N1.O=C(O)C(F)(F)F` (centres undefined), the values for the Inhibition in the experiment with Plasmodium falciparum [1], with Plasmodium falciparum [2] and with HepG2 were 86%, 31% and 0%, respectively.

As to `CN(C)c1cccc2c1nc(-c1ccco1)n2CC1CCCN1.O=C(O)C(F)(F)F` (centres undefined), the Inhibition (as a rule, the change of the read-out against control, counted positive when it falls) in the experiment with Plasmodium falciparum [1] came out at 86%; with Plasmodium falciparum [2], 46%; with HepG2, 0%.

Take `CN1CCN(c2cccc(-c3nnc(-c4ccc(OCC(=O)NCc5ccc(C(F)(F)F)cc5)c([N+](=O)[O-])c4)o3)c2)CC1`: the values for the Inhibition with Plasmodium falciparum [1], in the experiment with Plasmodium falciparum [2] and in the experiment with HepG2 were 90%, 44% and 35%, respectively.

With `COc1ccc2ncc(Cl)c(CCN3CCC(NCc4ccc5c(n4)NC(=O)CO5)CC3)c2c1.Cl`, the Inhibition in the experiment on Plasmodium falciparum [1] turned out to be 92%; in the experiment with Plasmodium falciparum [2] it was 26%; with HepG2, 25%.

In the case of `CC1Cc2ccccc2N1S(=O)(=O)c1cccc(C(=O)Nc2nc(-c3ccccn3)cs2)c1` (centres undefined), the Inhibition is recorded as 84% in the experiment on Plasmodium falciparum [1], 77% in the experiment on Plasmodium falciparum [2] and 32% in the experiment on HepG2.

In the case of `CN(C)CCCn1cncc1-c1ccc2ncnc(Nc3ccc(OCc4ccccc4)cc3)c2c1`, the Inhibition amounted to 100% with Plasmodium falciparum [1], 100% in the experiment on Plasmodium falciparum [2] and 37% with HepG2.

With `Fc1ccc2[nH]ccc(=NN=Cc3ccccc3Cl)c2c1`, the values for the Inhibition in the experiment with Plasmodium falciparum [1], in the experiment on Plasmodium falciparum [2] and in the experiment on HepG2 were 100%, 39% and 3%, respectively.

For the molecule `FC(F)(F)c1ccc(Nc2nnnc3ccccc23)cc1`, the Inhibition in the experiment on Plasmodium falciparum [1] was 90%; in the experiment with Plasmodium falciparum [2] it was 82%; with HepG2 it was 3%.

As to `Fc1ccc(-c2cncc(Nc3ccncc3)n2)cc1`, the Inhibition in the experiment with Plasmodium falciparum [1] is listed as 88%; in the experiment on Plasmodium falciparum [2], 11%; with HepG2, 8%.

For `CCCCCNC(=N)c1ccc(OCCCCCOc2ccc(C(=N)NCCCCC)cc2)cc1.Cl`, the Inhibition with Plasmodium falciparum [1] is listed as 99%; with Plasmodium falciparum [2], 98%; in the experiment on HepG2, 3%.

For `COc1ccc2nccc(CCN3CC(O)C(CNCc4ccc5c(n4)NC(=O)CS5)C3)c2n1.Cl` (centres undefined), the values for the Inhibition with Plasmodium falciparum [1], in the experiment with Plasmodium falciparum [2] and with HepG2 were 86%, 26% and 4%, respectively.

With `COc1ccccc1CCNc1nc(C)cc(N[C@@H](Cc2ccccc2)C(=O)NCCCOC(C)C)n1.O=C(O)C(F)(F)F`, the Inhibition stood at 99% with Plasmodium falciparum [1], 32% with Plasmodium falciparum [2] and 10% with HepG2.

Turning to `Cc1cccc(-c2nc(Nc3ccncc3)c3cc(N(C)C)ccc3n2)n1`, the Inhibition is recorded as 98% in the experiment on Plasmodium falciparum [1], 63% with Plasmodium falciparum [2] and 5% with HepG2.

On to `COc1ccc(CCNC(=O)c2cc3c(=O)n4cccc(C)c4nc3n(C)c2=N)cc1`, for which the Inhibition in the experiment on Plasmodium falciparum [1] is reported as 99%; in the experiment on Plasmodium falciparum [2], 99%; in the experiment with HepG2, 22%.

For `CCOC(=O)c1ccc(NC(=O)Nc2cccc(-c3ccc(-c4nc5cccc(C)c5[nH]4)s3)c2)cc1`, the Inhibition with Plasmodium falciparum [1] is 100%; in the experiment on Plasmodium falciparum [2], 99%; with HepG2 it was 44%.

As for `COCCNCc1cccc(-c2ccc3c(Nc4ccc(F)cc4Cl)ccnc3c2)c1`, the Inhibition turned out to be 100% in the experiment on Plasmodium falciparum [1], 100% in the experiment on Plasmodium falciparum [2] and 8% with HepG2.

As to `O=C(Cc1ccc(NC(=O)c2ccc(O)c(-c3ccc(Cl)c(Cl)c3)c2)cc1)NCc1cccc(C(F)(F)F)c1`, the figures for the Inhibition in the experiment with Plasmodium falciparum [1], in the experiment on Plasmodium falciparum [2] and with HepG2 were 95%, 28% and 0%, respectively.

On to `O=C(C=Cc1ccc(Cl)c(Cl)c1)NCCCCCN1CCC(CCCNS(=O)(=O)c2cccc(C(F)(F)F)c2)CC1`, for which the values for the Inhibition with Plasmodium falciparum [1], in the experiment with Plasmodium falciparum [2] and with HepG2 were 100%, 59% and 99%, respectively.

As for `Cc1ccccc1C1CCN(C2CCC(NC(=O)c3ccc(-c4cc(C(F)(F)F)nn4C)s3)CC2)CC1` (centres undefined), the Inhibition with Plasmodium falciparum [1] came out at 98%; in the experiment on Plasmodium falciparum [2], 68%; in the experiment on HepG2, 42%.

`COc1ccc(NC(=O)[C@H](CC(C)C)Nc2cc(C)nc(NCc3ccccc3C)n2)cc1.O=C(O)C(F)(F)F`: the Inhibition was 100% in the experiment on Plasmodium falciparum [1], 78% in the experiment with Plasmodium falciparum [2] and 12% with HepG2.

For `COc1ccc(-c2cc(-c3ccc(S(C)(=O)=O)cc3)cnc2N)cn1`, the results for the Inhibition in the experiment with Plasmodium falciparum [1], in the experiment on Plasmodium falciparum [2] and with HepG2 were 94%, 99% and 5%, respectively.

In the case of `Cc1nn(C2CCS(=O)(=O)C2)c(C)c1C1Nc2ccccc2C(=O)N1Cc1ccc2c(c1)OCO2` (centres undefined), the figures for the Inhibition in the experiment with Plasmodium falciparum [1], in the experiment on Plasmodium falciparum [2] and with HepG2 were 98%, 93% and 7%, respectively.

`COc1cccc(-c2ccc(C(=O)NC3CCN(Cc4ccc(N(C)C)cc4)CC3)s2)c1.O=C(O)C(F)(F)F`: the Inhibition in the experiment with Plasmodium falciparum [1] is on record as 81%; in the experiment on Plasmodium falciparum [2] it was 20%; with HepG2 it was 8%.

Regarding `Cc1ccc(S(=O)(=O)N2CCCN(C(=O)c3cc(-c4ccccc4)[nH]n3)CC2)cc1`, the Inhibition in the experiment on Plasmodium falciparum [1] was found to be 96%; in the experiment on Plasmodium falciparum [2] it was 93%; in the experiment on HepG2, 11%.

`COc1cc(CN/C(=N/c2ccc(-c3ccccc3)cc2)Nc2ccc(C#N)cc2O)cc(OC)c1`: the Inhibition with Plasmodium falciparum [1] was 95%; with Plasmodium falciparum [2], 64%; in the experiment on HepG2, 0%.

Take `COc1ccc(-c2nonc2NC(=O)c2cccc(C)c2)cc1OC`: the results for the Inhibition in the experiment on Plasmodium falciparum [1], in the experiment with Plasmodium falciparum [2] and in the experiment with HepG2 were 97%, 8% and 24%, respectively.

`CC(CN(C)C)C(=O)Nc1ccc(-c2ccc(-c3nc4ccccc4[nH]3)cc2)cc1` (centres undefined): the Inhibition with Plasmodium falciparum [1] is given as 99%; in the experiment with Plasmodium falciparum [2], 83%; in the experiment on HepG2 it was 2%.

As to `O=C(Nc1ccc(OC2CCN(Cc3ccsc3)C2)c(Cl)c1)c1ccc(F)cc1.O=C(O)C(F)(F)F` (centres undefined), the Inhibition is 89% in the experiment with Plasmodium falciparum [1], 73% with Plasmodium falciparum [2] and 0% with HepG2.
